The source made the active and inactive calls. Rule for the calls: active = hit-call score of the fitted dose curve at least 0.9, where 1 is the maximum; inactive = score below 0.9.

Read-out in this assay: Keratin 19 (KRT19), KRT19 (gene 3880)
As to the kind of experiment: LTEA_HepaRG_KRT19: Life Technologies and Expression Analysis (LTEA) Assay for Keratin 19 (KRT19) using HepaRG (AID 2283512). Conditions: mRNA level, 48 h; actives raise or lower the signal. The method, then:
LTEA_HepaRG is a cell based, multiplexed-readout assay that uses HepaRG, a human liver cell line, with measurements taken at 48 hours after chemical dosing on a 96-well plate.LTEA_HepaRG_KRT19 is one of 102 assay component(s) measured in the LTEA HepaRG cell culture assay. It is a marker of Cell proliferation, survival, death.Data from the assay component LTEA_HepaRG_KRT19 was analyzed into 1 endpoint. This assay endpoint, LTEA_HepaRG_KRT19, was analyzed with bidirectional fitting relative to DMSO as the negative control and baseline of activity. Using a type of inducible reporter, measures of mRNA induction for gain or loss-of-signal activity can be used to understand regulation of transcription factor activity. To generalize the intended target to other relatable targets, this assay endpoint is annotated to the filaments intended target family, where the subfamily is keratin.
A total of 1060 chemcials from the ToxCast library were tested in eight-point concentration-response experiments. Cell culture and cytotoxicity assays were conducted at Thermo Fisher Scientific's Custom Services facility (Madison, WI). A single lot of human HepaRG cells (Thermo Fisher Scientific, Frederick, MD) was used for the cell culture experiments. 96-well format collagen type I coated plates of human HepaRG cells were prepared using established methods. Briefly, cryopreserved HepaRG cells were thawed, plated at a density of approximately 100,000 cells/well in HepaRG Thaw, Plate, and General Purpose media (HPRG770, Thermo Fisher Scientific), and incubated for 48 hours. 0.5% DMSO was selected as vehicle control to balance the requisite need of DMSO in HepaRG cultures to maintain differentiation (for example, baseline metabolism, proportions of hepatocytes vs. cholangiocytes), while enabling further hepatic receptor pathway activation (for example, PXR and CAR) in response to chemical exposure. 48 hours after plating, the culture medium was replaced with HepaRG Serum-Free Incudtion Media. Cells were exposed to each test chemical in duplicate and maintained in CO2 incubators for another 48 hours. Chemical plates were thawed to room temperature and 200x concentrations of treatment groups were prepared. 8-point conentration-reponse curves were made with the highest exposure at 100 uM, followed by half-log dilutions, all in 0.5% DMSO. Each test plate contained variouse controls, induction positive controls (1mM phenobarbital), cytotoxicity positive controls ([…] aflatoxin B1), vehicle controls (0.5% DMSO), and total lysis controls (0.5% DMSO). Cell morphology images were taken using an Essen IncuCyte FLR automated microscope, with six 96-well plates imaged in about 24 minutes. Images were captured and exported and JPEG files. Spent culture media was transfered to black-well plates for the LDH assay, and remaining media was sorted at -80 C for later use. Cells were treated with RLT buffer and frozen until shipped for gene expression analysis. Total RNA was isolated from the cell suspension in 75 uL of Buffer RLT (Qiagen, Germantown, MD 20874) by Quintiles/Expression Analysis (Durham, NC) using a custom isolation procedure. Total RNA from each plate well was transferred to a preamplification plate. Fluidigm's 96.96 Dynamic ArrayTM (Fluidigm, Amsterdam, the Netherlands) technology was used for gene expression analyses by quantitative reverse transcription polymerase chain reaction (qRT-PCR, performed by Quintiles/Expression Analysis, Durham, NC)89. Standard TaqManTM Assays (Applied Biosystems/ThermoFisher Scientific, Foster City, CA) were used to assess the expression of 93 genes selected based on their selectivity and sensitivity to important hepatic receptors known to be modulated by environmental chemicals; importance in human hepatocyte functionality; and hepatotoxicity. […]
On to `CC(O)CN(CCN(CC(C)O)CC(C)O)CC(C)O` (stereo not given), for which the call was inactive.

As to `O=C(O)c1cccc(N(Cc2cccnc2)c2ccc(OC(F)F)c(OC(F)F)c2)c1`, the AC50 is 24.6 µM (active).

As for `Fc1ccccc1[C@@H](F)COC1CCC(Nc2ncnc3[nH]ncc23)CC1` (stereo not given in full), the AC50 is 12.6 µM (active).

Consider `CC(=O)OC[C@H]1O[C@@](COC(C)=O)(O[C@H]2O[C@H](COC(C)=O)[C@@H](OC(C)=O)[C@H](OC(C)=O)[C@H]2OC(C)=O)[C@@H](OC(C)=O)[C@@H]1OC(C)=O`, for which the result was inactive.

For `CCCC(=O)OCC`, the outcome was inactive.

Consider `O=C1CCC(N2C(=O)c3ccccc3C2=O)C(=O)N1` (stereo not given), for which the outcome was inactive.

Consider `CC[C@H](C)C(=O)O[C@H]1C[C@@H](C)C=C2C=C[C@H](C)[C@H](CC[C@@H]3C[C@@H](O)CC(=O)O3)[C@H]21`, for which the outcome was inactive.

Take `CCCCC(CC)COC(=O)c1ccc(C(=O)OCC(CC)CCCC)cc1` (stereo not given): the call was inactive.

For the compound `CC(C)(O)c1coc(S(=O)(=O)NC(=O)Nc2c3c(cc4c2CCC4)CCC3)c1`, the compound was classed as inactive.

As for `Cn1cnc([N+](=O)[O-])c1Sc1ncnc2nc[nH]c12`, the AC50 was 5.94 µM (active).

For the compound `CCOC(=O)CC(CC(=O)OCC)(OC(C)=O)C(=O)OCC`, the call was inactive.

As for `O=C1OC(=O)C2C3C=CC(C3)C12` (stereo not given), the compound was called inactive.

Take `COC(=O)c1ccccc1O`: the compound was classed as inactive.

As for `Cc1ccc(C)c(O)c1`, the result was inactive.

For `COc1ccc2sc(C(=O)Nc3nnn[nH]3)c(OC(C)C)c2c1`, the compound was classed as inactive.

In the case of `O=C(O)c1cccc(Oc2ccccc2)c1`, the outcome was inactive.

Take `Cc1ccc(O)cc1`: the call was inactive.

Consider `CCOCCO`, for which the call was inactive.

Consider `CC1=CC(=O)CC(C)(C)C1`, for which the compound was called inactive.

Take `O=C(OC[C@H]1O[C@@H](OC(=O)c2cc(O)c(O)c(OC(=O)c3cc(O)c(O)c(O)c3)c2)[C@H](OC(=O)c2cc(O)c(O)c(OC(=O)c3cc(O)c(O)c(O)c3)c2)[C@@H](OC(=O)c2cc(O)c(O)c(OC(=O)c3cc(O)c(O)c(O)c3)c2)[C@@H]1OC(=O)c1cc(O)c(O)c(OC(=O)c2cc(O)c(O)c(O)c2)c1)c1cc(O)c(O)c(OC(=O)c2cc(O)c(O)c(O)c2)c1`: the call was inactive.

Turning to `C=CCCCCCCCCC(=O)O`, the compound was classed as inactive.

Regarding `NC(=O)NO`, the outcome was inactive.

`CN(C)c1ccc(N=NS(=O)(=O)O)cc1`: the AC50 was 18.9 µM (active).

Turning to `CCN(C(=O)c1cc(C)cc(OC[C@H](C)Nc2ccncc2)c1)C(C)C`, the concentration at half-maximal activity (AC50) was 19.3 µM (active).

For `CC(=O)c1ccc2c(c1)[C@H](NC(=O)c1ccc(F)cc1)[C@@H](O)C(C)(C)O2`, the outcome was inactive.

As for `CCOC(=O)c1ccc(C2CCC(NC[C@H](O)COc3ccc(O)c(NS(C)(=O)=O)c3)CC2)cc1` (stereo not given in full), the half-maximal activity concentration (AC50) was 2.04 µM (active).

Regarding `C[C@](N)(Cc1ccc(O)c(O)c1)C(=O)O`, the outcome was inactive.

Turning to `CC(C)CCCCCCCOC(=O)CCCCC(=O)OCCCCCCCC(C)C`, the outcome was inactive.

In the case of `Clc1nc(Cl)c(Cl)c(Cl)c1Cl`, the call was inactive.

Take `CNCc1ccc(NC(=O)c2c[nH]c3c2C(=O)CCC3)cc1`: the result was inactive.

For the compound `CC(C)CCCCCCOC(=O)c1ccc(C(=O)OCCCCCCC(C)C)c(C(=O)OCCCCCCC(C)C)c1`, the compound was called inactive.

For the compound `Cc1c(-c2cccnc2)c2ccccc2n1CCCCC(=O)O`, the compound was called inactive.

For `CCC(C)(C)C(=O)O[C@H]1C[C@@H](C)C=C2C=C[C@H](C)[C@H](CC[C@@H]3C[C@@H](O)CC(=O)O3)[C@H]21`, the compound was classed as inactive.

For the compound `O=P(OC(CCl)CCl)(OC(CCl)CCl)OC(CCl)CCl`, the AC50 is 50 µM (active).

Take `On1ccccc1=S`: the call was inactive.

As for `C1N2CN3CN1CN(C2)C3`, the result was inactive.

In the case of `CCNc1ccccc1`, the compound was called inactive.

In the case of `Cn1c(=O)c2c(ncn2C)n(C)c1=O`, the compound was called inactive.

Consider `CCOC(=O)COc1ccc2c(c1)CC(NCC(O)c1cccc(Cl)c1)CC2` (stereo not given), for which the half-maximal activity concentration (AC50) was 2.77 µM (active).

On to `COCCOCCOCCOC`, for which the compound was called inactive.
